Source: PubChem BioAssay AID2284065 (EPA ToxCast)
Active and inactive are the calls of the source. Rule for the calls: active = hit-call score of the fitted dose curve at least 0.9, where 1 is the maximum; inactive = score below 0.9.

Target: CYP2C8, CYP2C8 (gene 1558) (UniProt P10632)
Test: ERF_FR_ADME_hCYP2C8: Eurofins (ERF) CYP450-related Enzyme Activity (ADME) Assay for CYP2C8
Protocol: ERF_FR_ADME_hCYP2C8 is a biochemical, single-readout assay that uses extracted gene-proteins in a cell-free assay. Measurements were taken 0.16 hour after chemical dosing in a 96-well plate. See CYP2C8 inhibition (HLM, amodiaquine substrate).ERF_FR_ADME_hCYP2C8 is an assay component calculated from the ERF_FR_ADME_hCYP2C8 assay. It is designed to measure enzyme activity using a type of enzyme reporter as detected by peak area response of desethylamodiaquine with HPLC-MS/MS technology.Data from the assay component ERF_FR_ADME_hCYP2C8 was analyzed at the assay endpoint, ERF_FR_ADME_hCYP2C8, in the positive analysis fitting direction relative to acetonitrile as the negative control and baseline of activity. Using a type of enzyme reporter, loss-of-signal activity can be used to understand changes in enzymatic activity as they relate to gene CYP2C8. To generalize the intended target to other relatable targets, this assay endpoint is annotated to the cyp intended target family, where the subfamily is […].
Assay cells are incubated for 10 minutes at 37C with 10 uM amodiaquine.

CYP2C8, CYP2C8 (gene 1558), sequence (P10632 whole entry, looked up): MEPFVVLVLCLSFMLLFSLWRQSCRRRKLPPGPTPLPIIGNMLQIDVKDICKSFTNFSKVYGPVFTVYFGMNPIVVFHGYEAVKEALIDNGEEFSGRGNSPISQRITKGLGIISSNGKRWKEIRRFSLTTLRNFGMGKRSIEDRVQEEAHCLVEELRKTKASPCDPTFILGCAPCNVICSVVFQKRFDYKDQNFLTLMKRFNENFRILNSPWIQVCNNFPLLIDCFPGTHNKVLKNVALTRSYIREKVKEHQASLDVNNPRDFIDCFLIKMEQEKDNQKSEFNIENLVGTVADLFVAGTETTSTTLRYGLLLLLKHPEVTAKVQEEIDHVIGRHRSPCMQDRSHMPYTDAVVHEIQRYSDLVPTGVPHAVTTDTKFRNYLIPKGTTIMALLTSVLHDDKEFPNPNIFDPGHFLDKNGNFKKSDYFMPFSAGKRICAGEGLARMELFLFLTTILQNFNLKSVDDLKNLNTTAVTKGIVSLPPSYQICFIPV

`CCCCC[C@H](O)CC(=O)CCc1ccc(O)c(OC)c1` was tested. Which AC50 did it give?
The AC50 was 2270 nM (active).

With `COc1cc(CCC(=O)CC(=O)CCc2ccc(O)c(OC)c2)ccc1O` as the molecule, how does the AC50 read?
Its AC50 is 1830 nM (active).
